Experimental data reported in paper PMC7862700, “An all-to-all approach to the identification of sequence-specific readers for epigenetic DNA modifications on cytosine”.

Columns and labels:
Assay in all cases: DAPPL (digital affinity profiling via proximity ligation, sequencing); 10 mM Tris-HCl pH 7.5, 50 mM NaCl, 1 mM DTT, 4% glycerol, room temperature, 30 min; GST-TFs on glutathione beads, 16-mer random dsDNA library, 0.1% formaldehyde crosslink after washing; high values mean tight binding
Details in all cases: protein: recombinant; tags: N-terminal GST; dsDNA, one strand shown
FLI1 = biological target: T1, FLI1 (Homo sapiens, UniProt Q01543 1-452)
T1 sequence: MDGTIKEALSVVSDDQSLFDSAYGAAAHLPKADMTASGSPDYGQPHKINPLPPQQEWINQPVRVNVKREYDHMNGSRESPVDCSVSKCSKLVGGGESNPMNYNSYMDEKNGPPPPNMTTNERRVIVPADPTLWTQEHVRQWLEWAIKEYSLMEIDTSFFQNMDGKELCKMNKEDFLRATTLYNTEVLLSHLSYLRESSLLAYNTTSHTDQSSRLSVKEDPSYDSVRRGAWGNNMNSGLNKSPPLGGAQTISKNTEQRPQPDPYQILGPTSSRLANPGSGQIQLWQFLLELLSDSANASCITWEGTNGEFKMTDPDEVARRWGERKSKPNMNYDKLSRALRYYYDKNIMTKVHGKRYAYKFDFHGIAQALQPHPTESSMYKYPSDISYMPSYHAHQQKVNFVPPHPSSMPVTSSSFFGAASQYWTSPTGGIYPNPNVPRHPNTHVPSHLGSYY
Procedure, shortened: (§1)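 Pools were built from human transcription factors expressed in yeast as GST fusions, captured on glutathione beads and DNA-barcoded, along with a tag-only sample. Incubation with 200 nmole of a 16-mer random double-stranded DNA library lasted 30 min at room temperature in Tris/NaCl/DTT/glycerol buffer, and was followed by washing, 0.1% formaldehyde crosslinking, proximity ligation, PCR amplification and Illumina NextSeq500 sequencing. Binding signal is the quotient of each hexamer's read frequency for a factor and its frequency for the tag-only sample.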

ELK1 = biological target: T2, ELK1 (Homo sapiens, UniProt P19419 1-428)
T2 sequence: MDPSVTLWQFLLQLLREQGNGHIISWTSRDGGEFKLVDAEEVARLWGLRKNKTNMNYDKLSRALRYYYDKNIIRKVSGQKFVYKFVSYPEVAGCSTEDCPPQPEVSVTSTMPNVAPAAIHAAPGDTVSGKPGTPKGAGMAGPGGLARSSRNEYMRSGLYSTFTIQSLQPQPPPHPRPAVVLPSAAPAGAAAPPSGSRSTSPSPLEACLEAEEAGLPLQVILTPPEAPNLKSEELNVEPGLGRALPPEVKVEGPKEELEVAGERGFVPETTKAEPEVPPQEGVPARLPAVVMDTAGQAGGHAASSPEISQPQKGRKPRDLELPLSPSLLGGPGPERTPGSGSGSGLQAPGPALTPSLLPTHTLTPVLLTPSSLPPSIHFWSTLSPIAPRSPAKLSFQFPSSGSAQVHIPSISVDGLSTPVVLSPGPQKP
Procedure, shortened: as §1

GABPA = biological target: T3, GABPA (Homo sapiens, UniProt Q06546 1-454)
T3 sequence: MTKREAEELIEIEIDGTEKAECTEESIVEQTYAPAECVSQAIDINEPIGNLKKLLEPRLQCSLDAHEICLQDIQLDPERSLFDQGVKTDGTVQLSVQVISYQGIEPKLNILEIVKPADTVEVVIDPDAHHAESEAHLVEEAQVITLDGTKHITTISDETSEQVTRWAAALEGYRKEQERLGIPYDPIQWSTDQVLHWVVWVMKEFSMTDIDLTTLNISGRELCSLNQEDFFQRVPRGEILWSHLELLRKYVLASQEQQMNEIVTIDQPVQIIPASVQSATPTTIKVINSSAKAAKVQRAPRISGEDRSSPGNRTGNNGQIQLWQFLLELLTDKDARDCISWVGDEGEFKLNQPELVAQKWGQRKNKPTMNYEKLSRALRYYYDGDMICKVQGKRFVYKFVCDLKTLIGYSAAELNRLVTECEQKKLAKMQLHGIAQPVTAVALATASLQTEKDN
Procedure, shortened: as §1

ERG = biological target: T4, ERG (Homo sapiens, UniProt P11308 1-479)
T4 sequence: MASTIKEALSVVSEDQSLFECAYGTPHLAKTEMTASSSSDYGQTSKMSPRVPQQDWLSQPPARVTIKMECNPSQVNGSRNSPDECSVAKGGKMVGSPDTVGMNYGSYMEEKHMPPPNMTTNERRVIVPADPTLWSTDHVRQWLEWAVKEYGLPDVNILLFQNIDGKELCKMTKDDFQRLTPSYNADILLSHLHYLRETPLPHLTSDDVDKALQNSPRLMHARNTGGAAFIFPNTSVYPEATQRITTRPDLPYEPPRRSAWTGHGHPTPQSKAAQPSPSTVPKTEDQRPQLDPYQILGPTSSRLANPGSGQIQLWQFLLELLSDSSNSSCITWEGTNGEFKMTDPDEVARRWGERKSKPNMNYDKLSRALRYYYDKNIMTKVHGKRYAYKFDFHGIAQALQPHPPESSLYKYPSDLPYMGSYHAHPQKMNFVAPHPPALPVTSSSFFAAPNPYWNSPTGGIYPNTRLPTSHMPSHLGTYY
Procedure, shortened: as §1

ELF1 = ELF1 (Homo sapiens, UniProt P32519 1-619)
Procedure, shortened: as §1

EHF = biological target: T5, EHF (Homo sapiens, UniProt Q9NZC4 1-300)
T5 sequence: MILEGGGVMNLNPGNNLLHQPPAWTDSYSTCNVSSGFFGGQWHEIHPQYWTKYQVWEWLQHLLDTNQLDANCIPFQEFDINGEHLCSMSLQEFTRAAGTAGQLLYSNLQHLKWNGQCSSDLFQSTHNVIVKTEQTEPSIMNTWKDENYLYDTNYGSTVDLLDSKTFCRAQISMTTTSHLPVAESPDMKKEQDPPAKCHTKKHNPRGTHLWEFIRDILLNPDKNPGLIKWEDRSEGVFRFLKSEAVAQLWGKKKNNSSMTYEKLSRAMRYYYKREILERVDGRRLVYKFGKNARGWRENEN
Procedure, shortened: as §1

SPI1 = SPI1 (Homo sapiens, UniProt P17947 1-270)
Procedure, shortened: as §1

SPIB = SPIB (Homo sapiens, UniProt Q01892 1-262)
Procedure, shortened: as §1

ELK3 = biological target: T6, ELK3 (Homo sapiens, UniProt P41970 1-407)
T6 sequence: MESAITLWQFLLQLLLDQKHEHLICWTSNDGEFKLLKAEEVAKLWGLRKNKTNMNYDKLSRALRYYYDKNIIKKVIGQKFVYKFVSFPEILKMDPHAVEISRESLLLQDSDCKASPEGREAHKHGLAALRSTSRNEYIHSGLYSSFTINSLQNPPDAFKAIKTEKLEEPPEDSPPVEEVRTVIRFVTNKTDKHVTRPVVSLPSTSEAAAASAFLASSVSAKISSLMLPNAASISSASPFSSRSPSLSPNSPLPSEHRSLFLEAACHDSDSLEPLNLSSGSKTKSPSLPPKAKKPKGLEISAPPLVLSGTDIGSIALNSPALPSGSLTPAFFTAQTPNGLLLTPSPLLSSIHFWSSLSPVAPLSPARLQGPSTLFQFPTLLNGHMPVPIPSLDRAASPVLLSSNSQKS
Procedure, shortened: as §1

SPIB, sequence (Q01892 whole entry): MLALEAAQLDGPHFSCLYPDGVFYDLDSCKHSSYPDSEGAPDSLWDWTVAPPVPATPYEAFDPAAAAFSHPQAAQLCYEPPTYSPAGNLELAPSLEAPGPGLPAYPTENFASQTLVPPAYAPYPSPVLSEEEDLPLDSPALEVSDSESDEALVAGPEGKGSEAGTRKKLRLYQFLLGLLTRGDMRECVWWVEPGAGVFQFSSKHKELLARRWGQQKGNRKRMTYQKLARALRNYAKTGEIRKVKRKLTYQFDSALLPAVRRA
ELF1, sequence (P32519 whole entry): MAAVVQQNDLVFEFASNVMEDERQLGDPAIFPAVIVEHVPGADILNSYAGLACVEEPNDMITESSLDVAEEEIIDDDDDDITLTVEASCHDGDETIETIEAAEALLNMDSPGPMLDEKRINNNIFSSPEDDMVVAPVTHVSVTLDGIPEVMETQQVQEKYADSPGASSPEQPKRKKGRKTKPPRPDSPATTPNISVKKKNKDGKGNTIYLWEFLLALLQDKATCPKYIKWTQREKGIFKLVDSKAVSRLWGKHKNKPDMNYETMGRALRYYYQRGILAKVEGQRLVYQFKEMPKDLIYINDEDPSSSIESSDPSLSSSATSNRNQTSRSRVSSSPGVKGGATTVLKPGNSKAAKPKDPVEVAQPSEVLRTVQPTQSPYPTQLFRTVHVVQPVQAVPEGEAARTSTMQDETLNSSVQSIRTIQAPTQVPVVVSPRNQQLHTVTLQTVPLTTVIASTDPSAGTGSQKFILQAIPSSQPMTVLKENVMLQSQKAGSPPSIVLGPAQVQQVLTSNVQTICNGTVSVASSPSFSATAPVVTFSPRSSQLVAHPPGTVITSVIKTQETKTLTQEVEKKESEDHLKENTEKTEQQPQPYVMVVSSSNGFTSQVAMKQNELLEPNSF

| Sequence | binding signal (FLI1) | binding signal (ELK1) | binding signal (GABPA) | binding signal (ERG) | binding signal (ELF1) | binding signal (EHF) | binding signal (SPI1) | binding signal (SPIB) | binding signal (ELK3) |
| --- | --- | --- | --- | --- | --- | --- | --- | --- | --- |
| ATGGAC | 1.21 fold enrichment (6-mer frequency, TF over GST control) | 1.22 fold enrichment (6-mer frequency, TF over GST control) | 1.21 fold enrichment (6-mer frequency, TF over GST control) | 1.16 fold enrichment (6-mer frequency, TF over GST control) | 1.26 fold enrichment (6-mer frequency, TF over GST control) | 1.21 fold enrichment (6-mer frequency, TF over GST control) | 1.25 fold enrichment (6-mer frequency, TF over GST control) | 1.38 fold enrichment (6-mer frequency, TF over GST control) | 1.19 fold enrichment (6-mer frequency, TF over GST control) |
| CACACT | 1.18 fold enrichment (6-mer frequency, TF over GST control) | 1.11 fold enrichment (6-mer frequency, TF over GST control) | 1.17 fold enrichment (6-mer frequency, TF over GST control) | 1.18 fold enrichment (6-mer frequency, TF over GST control) | 1.21 fold enrichment (6-mer frequency, TF over GST control) | 1.2 fold enrichment (6-mer frequency, TF over GST control) | 1.16 fold enrichment (6-mer frequency, TF over GST control) | 1.14 fold enrichment (6-mer frequency, TF over GST control) | 1.24 fold enrichment (6-mer frequency, TF over GST control) |
| CAAACC | 1.16 fold enrichment (6-mer frequency, TF over GST control) | 1.15 fold enrichment (6-mer frequency, TF over GST control) | 1.11 fold enrichment (6-mer frequency, TF over GST control) | 1.16 fold enrichment (6-mer frequency, TF over GST control) | 1.13 fold enrichment (6-mer frequency, TF over GST control) | 1.05 fold enrichment (6-mer frequency, TF over GST control) | 1.15 fold enrichment (6-mer frequency, TF over GST control) | 1.06 fold enrichment (6-mer frequency, TF over GST control) | 1.15 fold enrichment (6-mer frequency, TF over GST control) |
| TGACCT | 1.75 fold enrichment (6-mer frequency, TF over GST control) | 1.82 fold enrichment (6-mer frequency, TF over GST control) | 1.81 fold enrichment (6-mer frequency, TF over GST control) | 1.73 fold enrichment (6-mer frequency, TF over GST control) | 1.84 fold enrichment (6-mer frequency, TF over GST control) | 1.86 fold enrichment (6-mer frequency, TF over GST control) | 1.7 fold enrichment (6-mer frequency, TF over GST control) | 1.56 fold enrichment (6-mer frequency, TF over GST control) | 1.6 fold enrichment (6-mer frequency, TF over GST control) |
| TGCTGA | 1.11 fold enrichment (6-mer frequency, TF over GST control) | 1.03 fold enrichment (6-mer frequency, TF over GST control) | 1.07 fold enrichment (6-mer frequency, TF over GST control) | 1.01 fold enrichment (6-mer frequency, TF over GST control) | 1.07 fold enrichment (6-mer frequency, TF over GST control) | 1.14 fold enrichment (6-mer frequency, TF over GST control) | 1.12 fold enrichment (6-mer frequency, TF over GST control) | 1.01 fold enrichment (6-mer frequency, TF over GST control) | 1.19 fold enrichment (6-mer frequency, TF over GST control) |
| GGTTTA | 1.12 fold enrichment (6-mer frequency, TF over GST control) | 1.01 fold enrichment (6-mer frequency, TF over GST control) | 1.05 fold enrichment (6-mer frequency, TF over GST control) | 1.1 fold enrichment (6-mer frequency, TF over GST control) | 1.02 fold enrichment (6-mer frequency, TF over GST control) | 1.08 fold enrichment (6-mer frequency, TF over GST control) | 1.09 fold enrichment (6-mer frequency, TF over GST control) | 1.05 fold enrichment (6-mer frequency, TF over GST control) | 1.07 fold enrichment (6-mer frequency, TF over GST control) |
| ACAACT | 1.36 fold enrichment (6-mer frequency, TF over GST control) | 1.4 fold enrichment (6-mer frequency, TF over GST control) | 1.4 fold enrichment (6-mer frequency, TF over GST control) | 1.41 fold enrichment (6-mer frequency, TF over GST control) | 1.46 fold enrichment (6-mer frequency, TF over GST control) | 1.2 fold enrichment (6-mer frequency, TF over GST control) | 1.41 fold enrichment (6-mer frequency, TF over GST control) | 1.35 fold enrichment (6-mer frequency, TF over GST control) | 1.5 fold enrichment (6-mer frequency, TF over GST control) |
